# High-throughput results from PubChem BioAssay.
# This is a sample that favours compounds with a hit; in the whole collection about 4% have one here.
# Caspase-1 inhib – blocks human caspase-1 allosterically or competitively; actives 0.03% (n = 75,000); Caspase-1 enzyme, Ac-WEHD-AFC fluorogenic rate; AID 900; P29466; Potency, µM (highest dose often 57.5 µM), for the others: at the highest dose activity change, negative = inhibition, most hits filed as inhibitors;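 further: plate controls were vehicle for no effect and no substrate for full effect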
# Luciferase inh – firefly luciferase inhibition | P08659 | purified firefly luciferase, luminescence, 8 min | Potency, µM (doses to about 57.1 µM), for inactives: at the top dose activity change, negative = inhibition, actives largely listed as inhibitors | actives 2.2% (n = 72,000); further: on the % scale 0 is the no-effect control and ±100 the full control effect; nearly all actives have a fitted effect of over 40% in size
#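 Firefly luciferase (PKLight detection mix) with 10 uM ATP in pH 7.2 imidazole buffer (KCl, MgCl2, Tween 20, BSA). Compounds tested across a concentration series (qHTS). Luminescence read after 8 min at ambient temperature.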
# Bst PK mod – pyruvate kinase (B. stearothermophilus) modulation; purified pyruvate kinase, luminescence ATP production; ribose 5-phosphate activator present at AC10; Potency, µM; actives 1.2% (n = 51,000); in the data active means potency below about 11 µM; inconclusive means mostly about 12 µM to 25 µM;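 the screen sought inhibitors and activators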;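 further: scaled between full activation by ribose 5 phosphate and full inhibition by luteolin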
# Tau fil binding – tau filament binding | P10636 | recombinant tau filaments, thioflavin S fluorescence, 15 h; filaments grown with octadecylsulfate alongside compound | Potency, µM (top dose mostly 57.1 µM), inactives show top-dose activity change, negative = inhibition | actives 2% (n = 71,000);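 further: on the % scale 0 is the no-effect control and ±100 the full control effect; actives lower thioflavin S fluorescence by blocking filaments or displacing dye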
#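 His-tagged recombinant human tau (exons 2, 3, 10; 1 uM final) fibrillized with 30 uM sodium octadecylsulfate, 15 h at 37 C, in pH 7.4 HEPES buffer with 10 uM thioflavine S and 5 mM DTT. Reduced ThS fluorescence (450/510 nm) marks activity.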
# Caspase-7 inhib – caspase-7 (human) inhibition, allosteric or competitive. AID 889. recombinant caspase-7, Ac-DEVD-AFC fluorescence rate. Potency, µM (titrated, usually from 57.5 µM), for the others: top-dose activity change, negative = inhibition, hits mostly inhibitors. P55210. actives 0.02% (n = 75,000); active means well fitted inhibition curve with a large enough effect in the main read-out, with a control signal flat, not every such curve was filed as active; inconclusive means small, poorly fitted or top-dose-only effect, or a change in a side signal; further: % of control where 0% means no effect
# Starred values were filed as active, the others as inactive; i = inactive; ? = inconclusive; / = no result given; ! = not confirmed by another sample; [ ] = remark or other dose. Unless noted, the call rests on the fitted dose curve; in most records, active means well fitted curve in the direction sought with a large enough effect; inconclusive means small, poorly fitted or top-dose-only effect, or another doubt; inactive means no such curve, though single readings can be large; an effect the other way counts as inactive or inconclusive. Potency means the concentration at half of the fitted maximal effect.
SMILES,Caspase-1 inhib,Luciferase inh,Bst PK mod,Tau fil binding,Caspase-7 inhib
CCCOc1ccc(Br)cc1-c1cc(-c2ccc(Cl)cc2)[nH]c1-c1ccncc1,3.7%,/,/,/,-0.9%
O=C(Nc1ccc(CN2CCOCC2)cc1)c1cccs1,-2.4%,25.1µM*,/,-8.8%,3.3%
CN(C)S(=O)(=O)c1ccc2c(c1)/C(=C/c1cc3c([nH]1)CCCC3)C(=O)N2,-2.8%,25.1µM*,/,-11.7%,-7.9%
CN(C)c1ccc(/C=N/n2ncc3ccccc32)cc1,/,3.98µM*,1.88*,-25.8%,?
COc1cccc(C(=O)Nc2c(F)c(F)c(F)c(F)c2F)c1,-0.8%,3.4%,>57,-4.0%,0.6%
CC(=Nc1cccc(O)c1)c1sc2ccccc2c1O,/,7.94µM*,8.21*,/,/
Cc1cc(C(=O)Cn2nnc3ccccc3c2=O)c(C)n1Cc1cccs1,-1.8%,6.31µM*,5.69*,-9.3%,-0.7%
Cc1nn(-c2nc3ccccc3s2)c(N)c1-c1ccccc1,-3.0%,3.98µM*,1.64*,60.8%,-0.5%
COc1cccc2c1C(=O)c1c(O)c3c(c(O)c1C2=O)C[C@](O)(C(=O)CO)C[C@H]3O[C@@H]1C[C@H](N)[C@H](O)[C@H](C)O1,0.4%[25.7 µM],-10.2%[25.5 µM],/,5.01µM*,-0.9%[25.7 µM]
Nc1n[nH]c(-c2ccc(F)cc2)n1,-1.3%,1.1%,/,-6.7%,0.1%
COC(=O)[C@@H]1CC[C@H](C)[C@@H](c2ccc(C)cc2)N1C(=O)c1ccc(/C=N\OC[C@@H](C)[C@H](OCc2ccccc2)C(C)C)cc1,2.3%[11.5 µM],0.3%[11.4 µM],/,/,1.0%[11.5 µM]
O=C(Cc1ccccc1)Nc1ccc(CN2CCOCC2)cc1,0.2%,-24.7%,>57,-3.2%,-0.8%
CCCc1cc(C(=O)Nc2nccs2)cs1,0.5%,7.94µM*,?,-13.9%,-0.4%
O=C(OCc1nc2ccccc2s1)c1cccs1,0.0%,10µM*,/,-4.2%,-2.2%
N#Cc1nc(-c2ccc(OCc3ccccc3)cc2)oc1N1CCOCC1,-8.1%,5.6%,1.96*,15.8%,-1.6%
CNC(=O)c1ccc(-c2sc3nc(N4CCOCC4)c4c(c3c2N)CCCC4)o1,/,4.0%,/,99.8%[11.4 µM],?
COC(=O)C1(CC(C)C)C=C2C(=C(c3ccccc3)C(=O)C2C)CN1 (centres undefined),-8.6%,/,/,79.4%,-13.5%
CC(C)CN1CC2(CCN(C(=O)c3cccc(F)c3)CC2)C1,-5.3%,-4.4%[11.4 µM],/,-17.4%,-0.9%
O=c1c(-c2cccc(F)c2)nc2cncnc2n1Cc1ccccc1,-7.6%,0.7%[11.4 µM],/,20µM*,-4.5%
COc1ccc(CNC(=O)Nc2cccc(C)c2)cc1,3.4%,-5.3%,>57,-11.6%,-3.5%
CCOc1ccc(C2c3c(oc4ccccc4c3=O)C(=O)N2CCCN2CCOCC2)cc1 (centres undefined),-2.2%,0.7%,>57,-23.5%,-4.6%
Cc1c(C(=O)O)c(O)cc2c1C(=O)c1c(O)c([C@@H]3O[C@H](CO)[C@@H](O)[C@H](O)[C@@H]3O)c(O)c(O)c1C2=O,/,-4.9%[11.4 µM],/,-28.0%,/
Nc1ccc2oc(CCc3ccccc3)nc2c1,-1.3%,-27.7%,/,-19.6%,-0.2%
CCCC(c1nnnn1CCOC)N1CCN(c2cccc(OC)c2)CC1 (centres undefined),-2.0%,0.6%,>57,-28.0%,-1.1%
Cc1cccc(-n2ncc3c(N4CCCC4)ncnc32)c1,-2.9%,1.58µM*,5.37*,7.2%,-0.6%
SMILES,Caspase-1 inhib,Luciferase inh,Bst PK mod,Tau fil binding,Caspase-7 inhib
CCOC(=O)c1c(C)n(C)c2ccc(O)c(S(=O)(=O)c3ccccc3)c12,/,-1.7%[25.5 µM],10.3*,/,/
COc1ccccc1CNc1nc(-c2ccoc2)nc2ccccc12,-4.3%,1.6%[2.29 µM],/,-18.5%,-8.9%
Cn1cc(Cl)c(-c2nc3ccccc3[nH]2)n1,-1.8%,25.1µM*,i,6.8%,1.2%
COCCCCC(=NOCCN)c1ccc(C(F)(F)F)cc1,1.2%,1.8%,/,31.6µM*!,0.3%
CN(C)c1ncnc2ccc(-c3ccoc3)cc12,-6.0%,-0.9%[2.29 µM],/,4.9%,-7.1%
N[C@@](CCc1ccccc1)(C(=O)O)c1ccccc1,-1.1%[11.5 µM],1.5%[11.4 µM],/,10.0%[11.4 µM],2.2%[11.5 µM]
Cc1nnc2sc(-c3cccc4ccccc34)nn12,-1.6%,1.0%,/,-0.2%,0.3%
CCN1/C(=C/C(C)=O)Sc2ccc(OC)cc21,-0.2%,-7.0%,>11.4,-1.3%,-3.8%
CN(Cc1ccco1)c1ncnc2ccc(-c3ccccc3C(F)(F)F)cc12,-5.5%,-2.6%[2.29 µM],/,-4.8%,-9.6%
CN1CCN(c2ccc(NC(=O)c3cccc(OCc4ccccc4)c3)cc2)CC1,1.8%,-18.8%,/,7.94µM*,0.9%
C=CC(C)(C)c1[nH]c2ccccc2c1C1=C(O)C(=O)C(c2c[nH]c3c(CC=C(C)C)cccc23)=C(O)C1=O,-8.5%,-0.7%,/,31.6µM*,-21.5%
O=C(Nc1ccc(CN2CCCCC2)cc1)c1ccc(Br)o1,1.4%,12.6µM*,>57,-2.7%,0.4%
C=CCCC,-3.5%,/,/,7.6%,1.5%
CN1C(=O)CSc2ccc(NC(=O)Nc3ccccn3)cc21,-2.2%,-20.8%,?,10µM*,-5.3%
O=C(Nc1ccc(CN2CCOCC2)cc1)c1cc2ccccc2o1,1.9%,12.6µM*,i,1.4%,0.3%
O=S(=O)(Nc1ccc(-c2cn3ccsc3n2)cc1)c1ccc2c(c1)OCCO2,1.1%,-8.2%,>57,-12.8%,-1.5%
O=[N+]([O-])c1ccc(Nc2nc3ccccc3s2)cc1,-2.3%[11.5 µM],-4.0%[11.4 µM],/,3.98µM*,-0.2%[11.5 µM]
COc1ccc(CNC(=O)Nc2ccc(OC)cc2)cc1,0.7%,0.4%,>57,82.7%,-0.2%
COc1ccc(C(=O)Nc2cc(OC)ccc2OC)cc1,-1.7%,20µM*,/,9.2%,-0.8%
c1ccc2c(c1)NC(c1ccncc1)n1c-2nc2ccccc21 (centres undefined),/,-29.1%[25.5 µM],i,/,/
COc1ccc2[nH]cc(CCNc3nc(-c4ccccc4OC)nc4ccccc34)c2c1,0.7%,-1.8%[2.29 µM],/,2.51µM*,-0.6%
COc1cc(C(=O)N(CCc2ccccc2)C2CC3CCC(C2)N3C)cc(OC)c1OC (centres undefined),1.5%,3.7%,>57,2.6%,-0.2%
O=C(c1ccncc1)N1CCC2(CC1)CCN(c1ccccc1)CC2,0.5%,0.6%[11.4 µM],/,10.6%,1.5%
